HEK293 tox: cytotoxicity in counter-screen for GLP-1R inverse agonists. HEK293 cAMP-luciferase reporter cells, luminescence, 24 h. Potency, µM (series often up to 38.3 µM), without a hit: at the top dose activity change, negative = inhibition, most hits filed as inhibitors. hit rate 0.13% among 410,000;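 note: loss of luciferase light is scored as toxicity; % is set by controls: 0 for no effect and ±100 for the full control effect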
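Quantitative HTS format, 1536 wells, 200 cells/uL seeded. Compounds: 23 nL, 24 h, 37 °C. Detection: luciferase reagent, luminescence at 12 min RT; decreased signal taken as cytotoxic.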
GLP-1R inv ag: acts as inverse agonist at human GLP-1 receptor | P43220 | HEK293 GLP-1R CRE-luciferase, luminescence, 24 h; GLP-1R form is constitutively active | Potency, µM (doses to about 38.3 µM), for the others: at the top dose activity change, negative = inhibition, actives largely listed as inhibitors | hit rate 1.6% among 410,000; note: % is set by controls: 0 for no effect and ±100 for the full control effect; nearly all actives have a fitted effect of over 55% in size
Target sequence (P43220 whole entry, looked up): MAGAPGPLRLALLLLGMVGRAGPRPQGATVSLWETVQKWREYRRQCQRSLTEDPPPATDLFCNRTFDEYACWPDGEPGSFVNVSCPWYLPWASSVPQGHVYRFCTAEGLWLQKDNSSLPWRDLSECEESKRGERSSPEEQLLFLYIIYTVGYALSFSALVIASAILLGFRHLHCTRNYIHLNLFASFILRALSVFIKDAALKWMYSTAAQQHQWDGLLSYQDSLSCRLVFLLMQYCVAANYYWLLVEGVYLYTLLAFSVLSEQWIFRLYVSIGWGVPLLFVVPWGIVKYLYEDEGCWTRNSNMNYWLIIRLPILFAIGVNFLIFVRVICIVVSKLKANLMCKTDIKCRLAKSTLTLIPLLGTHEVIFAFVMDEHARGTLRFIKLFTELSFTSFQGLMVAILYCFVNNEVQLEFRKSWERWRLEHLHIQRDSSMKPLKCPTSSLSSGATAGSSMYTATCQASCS
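Using stably transfected HEK293 (constitutively active GLP-1R, cAMP-luciferase reporter), compounds were incubated 24 hr and luciferase measured by luminescence.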
GLP-1R agonist: agonists of human GLP-1 receptor; P43220; hit rate 0.007% among 380,000; HEK293 GLP-1R CRE-luciferase, luminescence, 4-6 h; cells express a hypersensitive GLP-1R form; Potency, µM (titrated, usually from 45.6 µM), for the others: top-dose activation, usual class: activators; note: % of control where 0% means no effect
PTHR1 agonist: agonists of human PTHR1 parathyroid hormone receptor | HEK293 GP2 PTHR1 cells, GloSensor cAMP luminescence, 1 h | Potency, µM (top dose mostly 115 µM), without a hit: top-dose activation, hits mostly activators | hit rate 0.075% among 410,000 | AID 743266; note: nearly all actives have a fitted effect of over 55% in size
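HEK-293-derived GP2 cells expressing PTHR1 and a GloSensor cAMP reporter, 3,000/well, plated overnight, given luciferin plus IBMX (each 0.5 mM as added) for 1 h at 37 °C, then compound for 1 h at 37 °C. Luminescence was read after 15 min at room temperature.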
* marks the source's active call; other numbers are inactive results; i = inactive; ? = inconclusive; . = not tested or not shown; ! = not confirmed by another sample; [ ] = remark or other dose. A selection: hits, their analogues and other compounds. The true share with any hit is near 1.7%. Calls come from the whole dose curve; as a rule, active = well fitted curve in the direction sought with a large enough effect; inconclusive = small, poorly fitted or top-dose-only effect, or another doubt; inactive = no such curve, though single readings can be large; an effect the other way counts as inactive or inconclusive. Potency is the fitted concentration of half-maximal effect.

SMILES	HEK293 tox	GLP-1R inv ag	GLP-1R agonist	PTHR1 agonist
COc1ccc(S(=O)(=O)N2CCOCC2)cc1C(=O)Nc1ccc(N2CCCCCC2)cc1	-21.6%	10µM*	3.2%	-18.0%
C=CC[C@H](CC(=O)N(CCO)Cc1ccccc1)C(=O)N[C@H](COC(=O)[C@@H](CC=C)Cc1ccc(F)cc1)C(C)(C)C	-25.2%	10µM*	-0.4%	-32.1%
C/C(=N\NC(=O)C1CC1)c1ccc(Cl)c(Cl)c1	12.0%	0.5%	19.4%	-9.9%[57.5 µM]
COc1cc(-c2nc(-c3ccccc3)c(-c3ccc(Br)cc3)[nH]2)cc(OC)c1O	-13.1%	11.2µM*	.	i
CC/C(=N\NC(=O)c1nnn(-c2nonc2N)c1-c1cccs1)c1ccccc1	3.8%	7.94µM*	7.1%	i
COc1cc(C)ccc1NC(=O)Cc1csc(NC(=O)Nc2ccccc2OC)n1	?	10µM*	1.7%	-17.5%
O=C1[C@@H]2C[C@@H]3C[C@H]1C[C@@](O)(C3)C2	.	.	-3.8%	.
Cc1ccc(-n2nc(CO)c(C(=O)NCCC(C)C)n2)cc1C	1.6%	-3.6%	.	-55.3%
CCc1ccc(CN(Cc2cn[nH]c2-c2ccc(OC)cc2)C(=O)Nc2cc(Cl)ccc2OC)cc1	-12.4%	?	.	i
COc1ccc(N2C(=O)CS/C2=N\C(=S)Nc2ccccc2)cc1	?	12.6µM*	8.9%	i
CC(C)(C)C(=O)CSc1nc2ccsc2c(=O)n1Cc1ccccc1F	-4.6%	12.6µM*	.	i
O=C(O)c1cccc(COc2ccc3c(c2)CCC3)c1	0.8%	?	-6.1%	-51.7%
O=C(Nc1ccccc1C(F)(F)F)c1ccc(CN2CCC(Cc3ccccc3)CC2)cc1	?	8.91µM*	-1.9%	-10.2%[57.5 µM]
COC(=O)c1ccc(/C=N/OCC(=O)NC2CCCCCCC2)cc1	-3.2%	12.6µM*	9.1%	i
COc1cc2nc(N3CCN(c4cc(C)ccc4C)CC3)nc(N)c2cc1OC	?	5.01µM*	-7.9%	-1.3%
O=c1ccn(C2OC(COP(=O)(O)OC3C(CO)OC(n4ccc(=O)[nH]c4=O)C3O)C(O)C2O)c(=O)[nH]1 (centres undefined)	.	.	-5.5%	.
O=C1CN(CC(=O)Nc2cccc(Cl)c2Cl)c2ccccc2N1	0.8%	10µM*	9.2%	i
CCOc1cc2[nH]c(=O)n(CCCCC(=O)N3CCN(c4ccc(OC)cc4)CC3)c(=O)c2cc1OCC	0.4%	2.8%	.	-3.5%
CCOC(=O)c1cccc(NC(=O)CCCn2c(C)c3cnn(-c4ccccc4)c(=O)c3c2C)c1	-21.7%	?	.	-25.4%
O=C(CSc1ncnc2c1nnn2Cc1ccccc1)NC1CCCC1	-3.2%	-17.4%	-1.6%	-6.5%
CCOc1ccc(C(O)(CCC(C)C)C(CN2CCOCC2)c2ccccc2)cc1 (centres undefined)	?	3.16µM*	11.3%	-21.2%
Cc1cc(N2CCN(C)CC2)nc2ccc(NC(=S)N3CCN(c4ccc(F)cc4)CC3)cc12	?	?	-0.1%	i
CCc1cc(C(=O)N2CCc3c([nH]c4ccccc34)C2c2ccc(OC)cc2F)no1 (centres undefined)	0.8%	?	9.7%	-3.1%
CCOC(=O)C1=C(CN2CCN(c3ccccc3OC)CC2)NC(=O)NC1c1ccccc1 (centres undefined)	-4.2%	-27.4%	-2.7%	-42.5%
O=C(COc1ccc(Cl)cc1)Nc1ccc2nc(SCC(=O)N3CCCC3)sc2c1	0.2%	-20.2%	.	-13.6%
SMILES	HEK293 tox	GLP-1R inv ag	GLP-1R agonist	PTHR1 agonist
Cc1cc(N2CCC(C)CC2)nc(-n2nc(C)cc2C)n1	0.794µM*	?	11.2%	-8.8%
CC(C)(C)c1csc(NC(=O)c2ccc(Cl)s2)n1	-3.9%	2.82µM*	-1.9%	-24.0%
CCCCCc1ccc(OCCOCCn2c[n+](C)c3ccccc32)c(CCCCC)c1	?	?	4.4%	-47.6%
CCCCOc1ccc(C(=O)Nc2ccc3c(c2)CCCN3C(=O)c2cccs2)cc1	0.0%	?	.	-40.7%
Cc1c(Cl)cccc1N1CCn2c1nc1c2c(=O)n(CC(=O)O)c(=O)n1C	-17.1%	10.3%	-3.1%	-2.5%
CCN1CCN(Cc2ccc(NC(=O)c3cc(NC(=O)c4cnnc5ccccc45)cc(OC)c3)cc2C(F)(F)F)CC1	?	8.91µM*!	1.8%	-10.3%
CN(Cc1ccc(F)cc1)C(=O)C(c1ccccc1)c1ccccc1	-14.9%	?	6.8%	-15.6%
Cc1ccc(S(=O)(=O)Nc2cccc(C(=O)NCC3(N4CCCCC4)CCCCC3)c2)cc1F	-26.5%	11.2µM*	14.3%	i
Cc1ccc(CNC(=O)CNC(=S)N(Cc2ccccc2)Cc2ccccc2F)cc1	17.3%	10µM*	10.0%	-21.5%
O=S(=O)(NCC(c1ccco1)N1CCN(c2ccc(F)cc2)CC1)c1cc(F)ccc1F (centres undefined)	4.7%	?	.	-73.1%
O=C(c1ccc2[nH]c3c(c2c1)CCCC3)N1CCN(c2ccc(F)cc2)CC1	-1.0%[1.53 µM]	?	-5.4%	i
O=S(=O)(O)CC(S)CS (centres undefined)	.	.	-5.0%	.
Cc1nc2ccccc2c2oc(C(=O)Nc3ccc(C(C)C)cc3)cc12	-29.1%	7.94µM*	-1.8%	-67.1%
Fc1ccccc1-c1ccc(/C=N/Nc2nc3ccccc3[nH]2)o1	12.0%	?	17.0%	-46.5%
Cc1ccc2ncc(C(=O)c3ccc(C)c(C)c3)c(S(=O)(=O)c3ccc(F)cc3)c2c1	-17.4%	12.6µM*	.	-23.6%
COc1ccc([C@@H]2[C@@H]3C(=O)N(C(C)(C)C)C(=O)[C@@H]3[C@]3(Cc4ccc(Cl)cc4)C(=O)N(c4ccc(Br)cc4)C(=O)N23)cc1	-5.1%	10µM*	-0.1%	-8.4%
COc1ccccc1N1CCN(C(=O)c2ccc(COc3cccc4c3OC(C)(C)C4)cc2)CC1	10.1%	7.08µM*	-19.6%	-40.1%
CCOC(=O)[C@]12CCCC=C1N(CCc1ccc(OC)c(OC)c1)C(=O)[C@H](CC(=O)NCCCCc1ccccc1)C2	-26.9%	10µM*	.	2.9%
C=CCN(c1ccccc1)S(=O)(=O)c1ccc2c(c1)NC(=O)C(C)C(=O)N2 (centres undefined)	2.5%	4.7%	-3.3%	-42.9%
O=C(CN(c1ccc(Cl)cc1)S(=O)(=O)c1ccccc1)N/N=C/c1ccco1	-2.0%	?	-9.7%	-3.7%[57.5 µM]
Cc1ccc(S(=O)(=O)N(C)C)cc1NC(=O)Nc1ccccc1F	-0.2%	-10.9%	3.5%	i
CCc1ccc(NC(=O)c2ccc(F)c(S(=O)(=O)NCC3COc4ccccc4O3)c2)cc1 (centres undefined)	?	5.01µM*	-7.0%	-47.3%
Cc1cccc(N2CCN(c3nc4ccc(C(=O)c5ccccc5)cc4n4cnnc34)CC2C)c1 (centres undefined)	0.5%	8.8%	.	-13.5%
O=C(NC1CC(=O)N(c2ccc(Cl)cc2)C1)c1ccc(S(=O)(=O)N2CCCC2)cc1 (centres undefined)	0.1%	7.7%	.	-76.2%
CC(C)N(Cc1nc(-c2ccc(Cl)cc2)no1)C(=O)CCC1CCCC1	9.2%	10µM*	-0.6%	-42.7%
COc1cccc(NC(=O)COC(=O)c2c3c(nc4ccccc24)CCC(C)C3)c1 (centres undefined)	?	5.01µM*	-20.0%	?
COc1ccc2c(CNCCc3ccccc3OC)c(C(=O)O)n(Cc3ccc(F)cc3Cl)c2c1	?	?	-5.6%	-5.1%
CN(C)CCCN(C(=O)c1sc2ccccc2c1Cl)c1nc2ccc(F)cc2s1	-27.4%	10µM*	4.3%	i
